Screen size: about 5,500 compounds; about 2,000 (36%) were called active. Another 18% or so got no clear call; they are omitted. No stated cut-off is given here; in the data, active means normalized growth mostly below about 0.91 (no sharp cut-off); inconclusive means no clear call, values can overlap the other calls; inactive means mostly above about 0.92. The list shows a part of the results.
Assay: chemical genetic growth profiling, strain panel (AID 1159580);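 further: tested at 20 µM; growth read once vehicle control cultures reached saturation at 30 °C; 1 = growth at the plate median or of vehicle wells; lower values mean less growth of the strain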
Details: S. cerevisiae deletion strains, growth OD
[1] = locus YAR019C, strain CDC15, active compounds read low
[2] = locus YBL105C, strain PKC1, active compounds read low
[3] = locus YBR135W, strain CKS1, active compounds read low
[4] = locus YBR136W, strain MEC1, active compounds read low
[5] = locus YBR160W, strain CDC28, active compounds read low
[6] = locus YDL017W, strain CDC7, active compounds read low
[7] = locus YDL028C, strain MPS1, active compounds read low
[8] = locus YDL101C, strain DUN1, active compounds read low
[9] = locus YDL108W, strain KIN28, active compounds read low
[10] = locus YDL132W, strain cdc53, active compounds read low
[11] = locus YDL214C, strain PRR2, active compounds read low
[12] = locus YDR052C, strain DBF4, active compounds read low
[13] = locus YDR054C, strain cdc34, active compounds read low
[14] = locus YDR226W, strain ADK1, active compounds read low
[15] = locus YDR477W, strain SNF1, active compounds read low
[16] = locus YER123W, strain YCK3, active compounds read low
[17] = locus YER133W, strain GLC7, active compounds read low
[18] = locus YFL009W, strain cdc4, active compounds read low
[19] = locus YFL029C, strain CAK1, active compounds read low
[20] = locus YFR003C, strain YPI1, active compounds read low
[21] = locus YFR019W, strain FAB1, active compounds read low
[22] = locus YFR028C, strain CDC14, active compounds read low
[23] = locus YGR040W, strain KSS1, active compounds read low
[24] = locus YGR052W, strain FMP48, active compounds read low
[25] = locus YGR092W, strain DBF2, active compounds read low
[26] = locus YHR030C, strain SLT2, active compounds read low
[27] = locus YHR079C, strain IRE1, active compounds read low
[28] = locus YHR082C, strain KSP1, active compounds read low
[29] = locus YHR205W, strain SCH9, active compounds read low
[30] = locus YIL147C, strain SLN1, active compounds read low
[31] = locus YJL095W, strain BCK1, active compounds read low
[32] = locus YJL128C, strain PBS2, active compounds read low
[33] = locus YJL157C, strain FAR1, active compounds read low
[34] = locus YJR016C, strain ILV3, active compounds read low
[35] = locus YJR066W, strain TOR1 (second series), active compounds read low
[36] = locus YJR066W, strain TOR1, active compounds read low
[37] = locus YKL048C, strain ELM1, active compounds read low
[38] = locus YKL067W, strain YNK1, active compounds read low
[39] = locus YKL101W, strain HSL1, active compounds read low
[40] = locus YKL193C, strain SDS22, active compounds read low
[41] = locus YKL203C, strain TOR2, active compounds read low
[42] = locus YLR113W, strain HOG1, active compounds read low
[43] = locus YLR133W, strain CKI1, active compounds read low
[44] = locus YLR403W, strain SFP1, active compounds read low
[45] = locus YML070W, strain DAK1, active compounds read low
[46] = locus YMR001C, strain CDC5, active compounds read low
[47] = locus YMR205C, strain PFK2 (second series), active compounds read low
[48] = locus YMR277W, strain FCP1, active compounds read low
[49] = locus YNL006W, strain LST8, active compounds read low
[50] = locus YNL020C, strain ARK1, active compounds read low
[51] = locus YNL161W, strain CBK1, active compounds read low
[52] = locus YNL183C, strain NPR1, active compounds read low
[53] = locus YNL207W, strain RIO2, active compounds read low
[54] = locus YNL222W, strain SSU72, active compounds read low
[55] = locus YNL307C, strain MCK1 (second series), active compounds read low
[56] = locus YOL078W, strain AVO1, active compounds read low
[57] = locus YOL136C, strain PFK27, active compounds read low
[58] = locus YOR061W, strain CKA2, active compounds read low
[59] = locus YOR119C, strain RIO1, active compounds read low
[60] = locus YOR231W, strain MKK1, active compounds read low
[61] = locus YOR329C, strain SCD5, active compounds read low
[62] = locus YPL031C, strain PHO85, active compounds read low
[63] = locus YPL153C, strain RAD53, active compounds read low
[64] = locus YPL204W, strain HRR25, active compounds read low
[65] = locus YPL209C, strain IPL1, active compounds read low
[66] = locus YPL256C, strain CLN2, active compounds read low
[67] = locus YPR025C, strain CCL1, active compounds read low
[68] = locus YPR106W, strain ISR1, active compounds read low
[69] = locus YPR111W, strain DBF20, active compounds read low
[70] = strain NNK1, active compounds read low
[71] = strain TSCII, active compounds read low

Measured: normalized growth

O=S(=O)(c1ccc(Cl)cc1)N(Cc1cccnc1)Cc1ccc(Cl)cc1Cl
inactive: [1] 0.951 | [2] 0.966 | [3] 0.962 | [4] 0.95 | [5] 0.969 | [6] 0.968 | [7] 0.96 | [8] 0.967 | [9] 0.946 | [10] 0.929 | [11] 0.732 | [12] 0.924 | [13] 0.928 | [14] 0.938 | [18] 0.947 | [19] 0.942 | [20] 0.963 | [22] 0.94 | [25] 0.704 | [27] 0.55 | [28] 0.7 | [29] 0.583 | [30] 0.939 | [32] 0.958 | [33] 0.715 | [34] 0.949 | [37] 0.89 | [38] 0.745 | [39] 0.799 | [40] 0.941 | [43] 0.767 | [46] 0.963 | [48] 0.932 | [49] 0.959 | [50] 0.743 | [51] 0.968 | [53] 0.913 | [54] 0.961 | [55] 0.68 | [56] 0.946 | [57] 0.711 | [58] 0.787 | [60] 0.593 | [61] 0.96 | [65] 0.949 | [67] 0.952 | [68] 0.962 | [69] 0.975 | [70] 0.948 | [71] 0.927
active: [15] 0.537 | [16] 0.469 | [17] 0.57 | [21] 0.727 | [23] 0.518 | [24] 0.543 | [26] 0.465 | [31] 0.273 | [35] 0.586 | [36] 0.46 | [41] 0.408 | [42] 0.54 | [44] 0.549 | [45] 0.673 | [47] 0.713 | [52] 0.47 | [59] 0.428 | [62] 0.478 | [63] 0.42 | [64] 0.526 | [66] 0.674

O=C(c1ccc(Cl)cc1)N(Cc1ccccc1)Cc1cccnc1
inactive: [1] 0.994 | [2] 0.985 | [3] 0.989 | [4] 0.979 | [5] 0.986 | [6] 0.981 | [7] 0.989 | [8] 0.987 | [9] 0.98 | [10] 0.993 | [11] 0.866 | [12] 0.985 | [13] 0.987 | [14] 0.987 | [15] 0.886 | [16] 0.748 | [17] 0.868 | [18] 0.994 | [19] 0.996 | [20] 0.983 | [21] 0.801 | [22] 0.992 | [23] 0.874 | [24] 0.869 | [25] 0.865 | [26] 0.976 | [27] 0.96 | [28] 0.896 | [29] 0.918 | [30] 0.977 | [31] 0.862 | [32] 0.956 | [33] 0.845 | [34] 0.99 | [35] 0.853 | [36] 0.89 | [37] 0.965 | [38] 0.885 | [39] 0.905 | [40] 0.987 | [41] 0.944 | [42] 0.884 | [43] 0.905 | [44] 0.864 | [45] 0.859 | [46] 0.991 | [47] 0.885 | [48] 0.989 | [49] 1.01 | [50] 0.885 | [51] 0.994 | [52] 0.909 | [53] 0.986 | [54] 0.989 | [55] 0.885 | [56] 0.994 | [57] 0.877 | [58] 0.828 | [59] 0.915 | [60] 0.912 | [61] 0.991 | [62] 0.877 | [63] 0.851 | [64] 0.885 | [65] 0.988 | [66] 0.966 | [67] 0.984 | [68] 0.995 | [69] 0.998 | [70] 0.991 | [71] 0.995

CC(C)(C)C(=O)N(Cc1cccnc1)Cc1ccc(Cl)cc1Cl
inactive: [1] 0.998 | [2] 0.988 | [3] 1 | [4] 0.986 | [5] 0.995 | [6] 0.992 | [7] 0.992 | [8] 0.985 | [9] 0.982 | [10] 0.997 | [11] 0.914 | [12] 0.993 | [13] 0.991 | [14] 1 | [15] 0.948 | [16] 0.842 | [17] 0.948 | [18] 0.998 | [19] 0.996 | [20] 0.993 | [21] 0.9 | [22] 1 | [23] 0.928 | [24] 1.01 | [25] 0.936 | [26] 1.07 | [27] 1.01 | [28] 1.02 | [29] 0.935 | [30] 0.983 | [31] 1.04 | [32] 0.96 | [33] 0.909 | [34] 0.998 | [35] 0.909 | [36] 0.995 | [37] 0.973 | [38] 0.938 | [39] 0.943 | [40] 0.995 | [41] 0.99 | [42] 1.02 | [43] 0.952 | [44] 0.913 | [45] 0.907 | [46] 0.995 | [47] 0.936 | [48] 0.996 | [49] 1 | [50] 0.934 | [51] 0.997 | [52] 1.02 | [53] 1 | [54] 0.993 | [55] 0.963 | [56] 1 | [57] 0.919 | [58] 0.906 | [59] 0.988 | [60] 1.02 | [61] 0.996 | [62] 0.925 | [63] 0.917 | [64] 0.927 | [65] 0.989 | [66] 1.02 | [67] 0.995 | [68] 0.992 | [69] 0.997 | [70] 0.993 | [71] 0.996

O=C(c1cccs1)N(Cc1cccnc1)Cc1ccc(Cl)cc1Cl
inactive: [1] 0.979 | [2] 0.966 | [3] 0.961 | [4] 0.955 | [5] 0.964 | [6] 0.968 | [7] 0.961 | [8] 0.97 | [9] 0.96 | [10] 0.96 | [11] 0.94 | [12] 0.96 | [13] 0.968 | [14] 0.96 | [15] 0.934 | [16] 0.887 | [17] 0.946 | [18] 0.96 | [19] 0.97 | [20] 0.966 | [21] 0.918 | [22] 0.965 | [23] 0.92 | [24] 1.01 | [25] 0.984 | [27] 1.21 | [28] 1.07 | [29] 0.971 | [30] 0.964 | [31] 1.04 | [32] 0.939 | [33] 0.95 | [34] 0.971 | [35] 0.941 | [36] 1.1 | [37] 0.963 | [38] 0.938 | [39] 0.929 | [40] 0.969 | [41] 1.02 | [42] 1 | [43] 0.945 | [44] 0.965 | [45] 0.929 | [46] 0.966 | [47] 0.944 | [48] 0.974 | [49] 0.967 | [50] 0.947 | [51] 0.968 | [52] 1.04 | [53] 0.969 | [54] 0.957 | [55] 0.955 | [56] 0.962 | [57] 0.906 | [58] 0.929 | [59] 0.978 | [60] 0.997 | [61] 0.972 | [62] 0.927 | [63] 0.937 | [64] 0.902 | [65] 0.969 | [67] 0.965 | [68] 0.969 | [69] 0.955 | [70] 0.975 | [71] 0.966
active: [26] 1.22 [resistant] | [66] 1.15 [resistant]
